Assay outcomes (PubChem)
TLR4 MyD88 comp: blocks binding of human TLR4 to MyD88. HeLa CL3-4 TLR4/MyD88 BLA complementation, FRET ratio. inhibition, % at 8.4 µM. O00206+Q99836. 200,000 tested, 0.18% active. AID 861; in the data active = inhibition above about 25%;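 also: 0% = vehicle and 100% = reference inhibitor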
NOD2-RIPK2 inh: inhibitors of human NOD2-RIPK2 interaction. inhibition, % at 4.98 µM. AID 624267. CHO BLA complementation NOD2-RIPK2, CCF4 ratio. 360,000 tested, 0.38% active. O43353; in the data active = inhibition above about 21%;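 also: 0% = vehicle only and 100% = reference blocker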
Granule exo inh: blocks lytic granule exocytosis; inhibition, % at 10 µM; TALL-104 LAMP-1 surface exposure, flow cytometry; cells stimulated with thapsigargin and PMA; 360,000 tested, 0.66% active;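 active = inhibition above about 55%, limit read from the data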
ABHD5 PLIN5 PPI: ABHD5-PLIN5 protein interaction inhibition; Split G. princeps luciferase complementation, luminescence, 4 h; Q00G26+Q8WTS1; 360,000 tested, 0.78% active; AID 602281; inhibition, % at 4 µM;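 active = inhibition above the mean inhibition across every tested compound plus 3 SD, cut at about 22% in these data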;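 also: 0% = DMSO only wells and the 100% control is not disclosed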
TLR9-MyD88 inh: blocks human TLR9 binding to MyD88. CHO BLA complementation TLR9-MyD88, CCF4 FRET ratio. 340,000 tested, 0.21% active. Q9NR96+Q99836. inhibition, % at 4.98 µM. AID 504734;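 active = inhibition above the mean over all tested compounds plus 3 SD, cut at about 21% in these data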;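 also: 0% = DMSO only wells and 100% = clavulanate BLA inhibitor control wells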
PRMT1 inh: inhibitors of human PRMT1; Q99873; recombinant PRMT1, activity-based probe fluorescence polarization; inhibition, % at 2.79 µM; 370,000 tested, 1.3% active; AID 652257;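 active = inhibition above about 21% made by adding two undisclosed values, limit read from the data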
ABHD5-PLIN5 conf: ABHD5-PLIN5 interaction inhibition, confirmed. biochemical ABHD5-PLIN5 interaction, luminescence. inhibition, % at 4 µM. AID 651612. shares compounds with ABHD5 PLIN5 PPI. 2,200 tested, 67% active; in the data active = inhibition above about 23%;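 also: 0% = DMSO vehicle wells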
HNF4 counter: counter-screen for ABHD5-PLIN5 inhibitors: HNF4 split-luciferase | AID 651674 | 2,200 tested, 77% active | inhibition, % at 4 µM | shares compounds with ABHD5 PLIN5 PPI | HNF4 dimerization, luminescence, biochemical;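 active = mean inhibition across replicate wells exceeding the computed hit threshold, cut at about 13% in these data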;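 also: light from luciferase halves that rejoin when HNF4 fusion proteins dimerize; 0% = DMSO only wells and the 100% control is not given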
Target sequence (P41235 whole entry, looked up, the tested form may be a part): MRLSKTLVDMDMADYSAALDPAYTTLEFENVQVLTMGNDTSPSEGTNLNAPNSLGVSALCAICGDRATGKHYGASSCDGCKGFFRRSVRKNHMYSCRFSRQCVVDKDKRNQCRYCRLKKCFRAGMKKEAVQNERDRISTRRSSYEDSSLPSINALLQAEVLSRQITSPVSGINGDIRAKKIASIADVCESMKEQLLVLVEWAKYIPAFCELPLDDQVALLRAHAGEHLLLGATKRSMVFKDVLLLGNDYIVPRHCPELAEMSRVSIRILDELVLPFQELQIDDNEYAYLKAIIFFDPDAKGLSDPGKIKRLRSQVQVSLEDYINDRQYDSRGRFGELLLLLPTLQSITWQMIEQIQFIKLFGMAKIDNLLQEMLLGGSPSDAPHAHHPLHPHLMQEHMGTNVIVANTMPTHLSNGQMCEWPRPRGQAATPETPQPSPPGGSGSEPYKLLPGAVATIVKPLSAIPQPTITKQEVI
An asterisk follows results filed as active; · = no result shown. The list is not random: actives were taken first. Their share in the collection is about 2.6%.

SMILES | TLR4 MyD88 comp | NOD2-RIPK2 inh | Granule exo inh | ABHD5 PLIN5 PPI | TLR9-MyD88 inh | PRMT1 inh | ABHD5-PLIN5 conf | HNF4 counter
CN(Cc1ccccc1)C(=O)OCc1cn(Cc2cccc(C(F)(F)F)c2)nn1 | · | · | · | · | · | -2.1 | · | ·
CCCCS(=O)(=O)N1C2=NC(C(=O)OCC)=C(C(=O)OCC)C3N(Cc4ccc(C#N)cc4)c4ccccc4[C@]23C[C@H]1C(=O)OC (some centres not stated) | · | · | · | · | · | -4.4 | · | ·
COc1ccc2cc(CN(Cc3ccco3)Cc3nnnn3C3CCCCC3)c(=O)[nH]c2c1 | -6.0 | -3.8 | 0.3 | -2.0 | -6.9 | -1.1 | · | ·
CCOC(=O)C1=CC[C@@H](c2ccccc2)N(S(=O)(=O)c2ccc(C)cc2)[C@@H]1C#N | · | 5.2 | 42.9 | 48.2* | · | 13.3 | 49.6* | 58.1*
C=CCN1C(=O)[C@@H](CC(=O)N2CCN(C(=O)C3CC3)CC2)[C@]2(C(=O)OC)CCCCC=C12 | · | · | · | · | · | -0.3 | · | ·
COc1cccc(N2CCN(C(=O)CCn3nnc4ccccc43)CC2)c1 | · | · | · | · | · | 1.3 | · | ·
CCN(CC(=O)Nc1c(F)cccc1F)C(=O)CSCC(=O)Nc1ccc(OC)cc1 | · | -7.2 | -0.9 | 26.1* | 0.4 | -1.8 | 2.8 | -4.5
CCCCCCN1CCN(C2CN(Cc3cn(Cc4ccc(C(F)(F)F)cc4)nn3)S(=O)(=O)C2)CC1 (configuration not stated) | · | · | · | · | · | -3.1 | · | ·
COc1ccc2c(c1)CC/C(=C/c1ccncc1)C2=O | -5.8 | 1.5 | -3.1 | 8.3 | -3.4 | · | · | ·
CCCCCCCCCCCCCCCC[N+](C)(C)CC | · | 5.9 | 2.2 | 13.4 | -0.4 | -4.4 | · | ·
CC(C)N1CC=C2C(C#N)=C(N)C(C#N)(C#N)[C@H](c3ccoc3)[C@H]2C1 | 1.7 | · | · | · | · | · | · | ·
COC(=O)CC1SC(=O)NC1=O (configuration not stated) | -3.0 | -1.0 | -1.9 | 39.2* | -3.1 | -0.1 | 0.1 | 0.6
NC(=O)c1ccccc1NC(=O)C(c1ccccc1)c1ccccc1 | · | -5.9 | -2.0 | -0.4 | -7.8 | 2.1 | · | ·
CCCCCCCCCC[n+]1cccc2c3ccccc3ccc21 | 10.2 | 10.1 | 70.3* | 27.4* | 6.5 | 0.1 | 17.5 | 4.6
O=C(NCc1ccccc1)C(c1ccc(-c2ccccc2)cc1)n1c(=O)c(-c2ccco2)nc2ccccc21 (configuration not stated) | · | -9.7 | 9.1 | 86.5* | · | 1.4 | 74.8* | 14.2*
COC(=O)C/C=N/N=C1/NC(=O)/C(=C/C(=O)O)S1 | · | -1.7 | 0.6 | 25.8* | -9.9 | 4.7 | 21.7 | 19.4*
Cc1ccc(OCCNc2cc(N3CCN(CCO)CC3)ccc2[N+](=O)[O-])cc1C | 2.9 | 1.9 | 9.5 | 30.9* | -8.0 | -2.4 | 4.9 | 14.1*
S=C(NCc1ccco1)Nc1ccc(Br)cn1 | · | -3.5 | 5.4 | 4.2 | -2.5 | 6.1 | · | ·
COC(=O)c1cc2c(c3c4cc(C)ccc4n(S(=O)(=O)c4cccc(C)c4)c13)C(=O)N(Cc1ccc(C(F)(F)F)cc1)C2 | · | · | · | · | · | 1.7 | · | ·
OC(c1ccccc1)(c1ccccc1)C1CCN(CCCOc2cccnc2)CC1 | · | · | · | · | · | -0.7 | · | ·
CC(=O)N(c1ccccc1C)C1CCCC1 | 1.2 | -3.3 | -8.6 | -6.0 | -11.0 | 0.2 | · | ·
Cc1ccc2nc(-c3ccc(NC(=S)NCCC(C)C)cc3)sc2c1 | -2.1 | -1.0 | -2.0 | -0.9 | -1.2 | 2.1 | · | ·
CCOC(=O)Cc1c(Cl)c2ccccc2[nH]c1=O | -11.3 | -7.2 | -3.2 | -7.3 | 10.9 | -1.5 | · | ·
COCCN(CCOC)Cc1c(O)ccc2c1O/C(=C\c1ccc(C)o1)C2=O | · | -2.0 | -8.8 | 21.9 | -9.2 | 18.9 | · | ·
Cc1cccc(/C=C(\c2nc3ccccc3[nH]2)S(=O)(=O)c2ccccc2)c1 | -7.5 | -0.7 | 36.3 | 42.5* | 5.4 | 6.0 | 84.5* | 67.5*
COc1ccc(C(=O)Cn2nc(CNc3ccc(Br)cc3)[n+]3c2CCCCC3)cc1 | -21.6 | 3.3 | -2.2 | 37.1* | -7.6 | 4.8 | 23.2* | 14.2*
CC(C)c1nc(N2CCN(C(=O)c3ccco3)CC2)c(C#N)c2c1COC(C)(C)C2 | · | 0.4 | 15.8 | 11.8 | -4.3 | -1.7 | · | ·
